# From PubChem BioAssay
# The source made the active and inactive calls.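 The calls were made as follows, unless noted: active = mean inhibition above 46.5%, the solvent-only control mean plus 3 SD; inactive = the rest.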
# System: transactivating tegument protein VP16 (Human herpesvirus 1)
# Test: VP16 transactivation reporter inhibitors, counter-screen for SRC2 inhibitor project, cell-based, luminescence, single concentration (AID 652007; in the data active = inhibition above about 36%)
# Conditions: cell-based VP16 transactivation luciferase reporter, at 8.9 µM, stronger effect = higher value
row,Structure (SMILES),inhibition
1,O=C(NCc1ccc(Cl)c(Cl)c1)c1cc(C2CCCCN2C(=O)CCc2ccccc2)on1 (stereo not given),-6.3% (inactive)
2,CCOC(=O)C1CCCN(C(=O)CCNS(=O)(=O)c2ccc(Br)cc2)C1 (stereo not given),10.6% (inactive)
3,c1ccc(C2=Nn3c(nnc3-c3ccncc3)SC2)cc1,-2.29% (inactive)
4,Cc1ccc2c(c1)nnn2C1CCN(CC(=O)N(c2ccccc2)c2ccccc2)CC1,14.5% (inactive)
5,CCOc1ccc(C(=O)C(CN2CCOCC2)c2ccccc2)cc1 (stereo not given),14.2% (inactive)
6,C/C(CC(=O)NC1C2CC3CC(C2)CC1C3)=N\NC(=O)Cc1cccs1 (stereo not given),-16.1% (inactive)
7,Cc1cc(C(=O)COC(=O)c2ccc(O)cc2O)c(C)n1-c1ccc(OC(F)F)cc1,12.6% (inactive)
8,CC1=CC(C)(C)Nc2ccc(OC(=O)c3ccco3)cc21,-20.4% (inactive)
9,COc1ccc(Nc2nc(C)nc3c2oc2ccccc23)c(OC)c1,2.99% (inactive)
10,CN1CCN(S(=O)(=O)c2ccc(N(C)Cc3cccc(F)c3)nc2)CC1,-0.35% (inactive)
11,COc1ccc(-n2c(-c3ccccc3)c[n+]3c2CCC3)cc1,6.63% (inactive)
12,Cc1cnc(NC(=O)COc2ccccc2Cl)s1,-10.5% (inactive)
13,Cc1csc(NC(=O)CSc2ccc([N+](=O)[O-])cn2)n1,-0.96% (inactive)
14,Cc1cccc(Nc2nc(NCc3ccco3)c3ccccc3n2)c1,25.1% (inactive)
15,CN(C(=O)CCc1nnc(-c2ccc(-c3ccccc3)cc2)o1)C1CCOCC1,-6.16% (inactive)
16,CNc1ccccc1C(=O)OC(C)C(=O)Nc1ccc(Cl)cn1 (stereo not given),-10.2% (inactive)
17,Cc1ccc(NC(=O)C2CCN(S(=O)(=O)c3ccc(N4CCCC4=O)cc3)CC2)cc1Cl,31% (inactive)
18,COc1cc(OC)c(CN2CCc3c([nH]c4ccccc34)C2)cc1Br,-7.11% (inactive)
19,CCOc1ccc(CN2CCNC(=O)C2CC(=O)NCCc2cnccn2)cc1 (stereo not given),10.4% (inactive)
20,CNc1ccc(N=Nc2cccc3ncccc23)cc1,-76% (inactive)

row,Structure (SMILES),inhibition
1,O=C(c1ccc(NS(=O)(=O)c2cccc(F)c2)cc1)N1CCCCC1,-7.22% (inactive)
2,CCC(C(=O)NCc1ccc(F)cc1)n1nc(C)n2c(cc3occc32)c1=O (stereo not given),-13.4% (inactive)
3,Cc1ccc(C(=O)NC(=S)Nc2ccc(-c3cc4ccccc4oc3=O)cc2)c(C)c1,-3.58% (inactive)
4,C=CCn1nc(C(=O)N2CCOCC2)cc1-c1sc(NC(=O)c2ccccc2)nc1C,-15.6% (inactive)
5,O=C(Nc1ccncc1)c1c(Cl)cccc1Cl,-4.71% (inactive)
6,CCCCCC(=O)N1CC2(CC(c3cccc(NC(=O)COc4ccc(Cl)cc4)c3)=NO2)C[C@@H]1C(N)=O (stereo not given in full),-7.91% (inactive)
7,C=CC[C@]12CC=CC(=O)[C@@]1(O)O[C@H](c1ccc(OC)c(OC)c1)[C@H]2C,22.7% (inactive)
8,O=C1C=CC(=O)C(CNc2ccc(C(=O)OCc3ccccc3)cc2)=C1,38.2% (active)
9,Cc1ccc(NC(=O)CSc2ncnc3ccccc23)cc1S(=O)(=O)N1CCCCCC1,12.7% (inactive)
10,CC(C)(C)c1ccc(C(=O)Nc2ccc(NC(=O)C(=O)O)cc2)o1,-30% (inactive)
11,CNC(=O)c1nnsc1S(=O)(=O)c1ccc(Cl)cc1,49.1% (active)
12,O=C(OC12CCCN(C1)/C(=C/c1ccncc1)C2)c1ccc(Cl)cc1 (stereo not given),-7.98% (inactive)
13,C=CCc1c(C)nc(SC(C)C)[nH]c1=O,0.2% (inactive)
14,CCc1ccc(CNC(=O)c2cc3c(C)nc4ccccc4c3o2)cc1,20.6% (inactive)
15,CCCC(CCC)C(=O)Nc1ccc2c(c1)N(C(=O)CN1CCN(C)CC1)c1ccccc1CC2,-0.11% (inactive)
16,COc1ccc(/C=C2\SC(=S)N(CCCC(=O)Nc3ccc(O)cc3)C2=O)cc1,52.4% (active)
17,CCc1ccc(/C=C2\SC(=S)N(CCC(=O)Nc3cc(C)on3)C2=O)cc1,-41% (inactive)
18,COC(=O)[C@]12C[C@H](CC(=O)N3CCCC3)C(=O)N(CCC3=CCCCC3)C1=C[C@H](C(C)C)O[C@@H]2C1CC1,-0.66% (inactive)
19,O=C(CN1CCN(CC(=O)Nc2ccccc2Cc2ccccc2)CC1)Nc1ccccc1Cl,11.3% (inactive)
20,COc1ccc(-n2nc3cc(C)c(N)c(Br)c3n2)cc1,-67.1% (inactive)

# Target: Nuclear receptor coactivator 2 (Homo sapiens) (UniProt Q15596)
# Sequence (Q15596 whole entry, looked up): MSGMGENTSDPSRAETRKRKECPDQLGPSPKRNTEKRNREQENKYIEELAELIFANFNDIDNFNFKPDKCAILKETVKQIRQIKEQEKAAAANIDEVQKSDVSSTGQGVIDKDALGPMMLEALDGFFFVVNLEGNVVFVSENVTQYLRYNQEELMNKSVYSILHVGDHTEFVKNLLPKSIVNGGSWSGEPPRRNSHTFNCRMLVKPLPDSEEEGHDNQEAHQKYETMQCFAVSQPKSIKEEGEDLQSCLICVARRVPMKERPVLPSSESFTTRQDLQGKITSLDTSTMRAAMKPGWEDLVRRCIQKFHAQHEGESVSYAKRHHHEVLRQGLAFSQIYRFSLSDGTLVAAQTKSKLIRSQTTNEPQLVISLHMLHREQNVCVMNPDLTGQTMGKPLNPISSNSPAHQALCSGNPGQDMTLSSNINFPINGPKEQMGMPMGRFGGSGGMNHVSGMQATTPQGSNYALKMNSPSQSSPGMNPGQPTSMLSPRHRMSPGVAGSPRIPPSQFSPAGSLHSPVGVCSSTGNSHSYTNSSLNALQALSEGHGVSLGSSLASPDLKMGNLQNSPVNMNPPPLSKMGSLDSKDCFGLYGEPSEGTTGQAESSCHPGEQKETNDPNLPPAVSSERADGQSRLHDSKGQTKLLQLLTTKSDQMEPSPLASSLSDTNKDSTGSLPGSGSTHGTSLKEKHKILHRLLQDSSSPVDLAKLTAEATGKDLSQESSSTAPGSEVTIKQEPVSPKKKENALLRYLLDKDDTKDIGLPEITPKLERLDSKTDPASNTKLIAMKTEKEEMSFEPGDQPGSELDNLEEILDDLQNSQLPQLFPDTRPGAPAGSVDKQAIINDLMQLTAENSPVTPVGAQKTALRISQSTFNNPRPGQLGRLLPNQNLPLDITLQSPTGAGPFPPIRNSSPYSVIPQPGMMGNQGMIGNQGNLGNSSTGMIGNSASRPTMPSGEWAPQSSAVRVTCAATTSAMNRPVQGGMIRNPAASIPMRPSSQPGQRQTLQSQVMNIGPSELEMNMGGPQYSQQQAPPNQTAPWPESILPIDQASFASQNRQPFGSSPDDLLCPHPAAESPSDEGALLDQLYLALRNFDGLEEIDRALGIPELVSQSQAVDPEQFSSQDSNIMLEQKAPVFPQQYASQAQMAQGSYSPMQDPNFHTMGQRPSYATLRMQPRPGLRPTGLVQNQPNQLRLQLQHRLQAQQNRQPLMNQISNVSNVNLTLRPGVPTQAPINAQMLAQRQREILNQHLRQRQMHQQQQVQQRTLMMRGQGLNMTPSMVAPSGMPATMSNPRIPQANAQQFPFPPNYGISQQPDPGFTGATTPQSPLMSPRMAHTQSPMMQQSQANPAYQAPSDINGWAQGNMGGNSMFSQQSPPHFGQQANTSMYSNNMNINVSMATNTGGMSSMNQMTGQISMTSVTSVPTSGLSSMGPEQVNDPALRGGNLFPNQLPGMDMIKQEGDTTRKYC
# Test: SRC2 coactivator transcriptional activity inhibitors, confirmation, cell-based, luminescence, HEK293, triplicate (AID 652008);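 also: 0% = DMSO-treated cells and 100% = Gossypol at 36 µM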
# Conditions: HEK293 GAL4-SRC2 luciferase reporter, at 8.9 µM, stronger effect = higher value
row,Structure (SMILES),inhibition
1,O=C(NCc1ccc(Cl)c(Cl)c1)c1cc(C2CCCCN2C(=O)CCc2ccccc2)on1 (stereo not given),12.6% (inactive)
2,CCOC(=O)C1CCCN(C(=O)CCNS(=O)(=O)c2ccc(Br)cc2)C1 (stereo not given),-4.97% (inactive)
3,c1ccc(C2=Nn3c(nnc3-c3ccncc3)SC2)cc1,34.6% (inactive)
4,Cc1ccc2c(c1)nnn2C1CCN(CC(=O)N(c2ccccc2)c2ccccc2)CC1,33.7% (inactive)
5,CCOc1ccc(C(=O)C(CN2CCOCC2)c2ccccc2)cc1 (stereo not given),42.6% (inactive)
6,C/C(CC(=O)NC1C2CC3CC(C2)CC1C3)=N\NC(=O)Cc1cccs1 (stereo not given),-8.93% (inactive)
7,Cc1cc(C(=O)COC(=O)c2ccc(O)cc2O)c(C)n1-c1ccc(OC(F)F)cc1,35.1% (inactive)
8,CC1=CC(C)(C)Nc2ccc(OC(=O)c3ccco3)cc21,31.6% (inactive)
9,COc1ccc(Nc2nc(C)nc3c2oc2ccccc23)c(OC)c1,4.48% (inactive)
10,CN1CCN(S(=O)(=O)c2ccc(N(C)Cc3cccc(F)c3)nc2)CC1,-11.8% (inactive)
11,COc1ccc(-n2c(-c3ccccc3)c[n+]3c2CCC3)cc1,36% (inactive)
12,Cc1cnc(NC(=O)COc2ccccc2Cl)s1,18.8% (inactive)
13,Cc1csc(NC(=O)CSc2ccc([N+](=O)[O-])cn2)n1,-30.9% (inactive)
14,Cc1cccc(Nc2nc(NCc3ccco3)c3ccccc3n2)c1,33.9% (inactive)
15,CN(C(=O)CCc1nnc(-c2ccc(-c3ccccc3)cc2)o1)C1CCOCC1,26.7% (inactive)
16,CNc1ccccc1C(=O)OC(C)C(=O)Nc1ccc(Cl)cn1 (stereo not given),20.9% (inactive)
17,Cc1ccc(NC(=O)C2CCN(S(=O)(=O)c3ccc(N4CCCC4=O)cc3)CC2)cc1Cl,46.4% (inactive)
18,COc1cc(OC)c(CN2CCc3c([nH]c4ccccc34)C2)cc1Br,-4.79% (inactive)
19,CCOc1ccc(CN2CCNC(=O)C2CC(=O)NCCc2cnccn2)cc1 (stereo not given),-23.9% (inactive)
20,CNc1ccc(N=Nc2cccc3ncccc23)cc1,14.4% (inactive)

row,Structure (SMILES),inhibition
1,O=C(c1ccc(NS(=O)(=O)c2cccc(F)c2)cc1)N1CCCCC1,-9% (inactive)
2,CCC(C(=O)NCc1ccc(F)cc1)n1nc(C)n2c(cc3occc32)c1=O (stereo not given),-6.88% (inactive)
3,Cc1ccc(C(=O)NC(=S)Nc2ccc(-c3cc4ccccc4oc3=O)cc2)c(C)c1,19.5% (inactive)
4,C=CCn1nc(C(=O)N2CCOCC2)cc1-c1sc(NC(=O)c2ccccc2)nc1C,24.6% (inactive)
5,O=C(Nc1ccncc1)c1c(Cl)cccc1Cl,12.5% (inactive)
6,CCCCCC(=O)N1CC2(CC(c3cccc(NC(=O)COc4ccc(Cl)cc4)c3)=NO2)C[C@@H]1C(N)=O (stereo not given in full),-5.91% (inactive)
7,C=CC[C@]12CC=CC(=O)[C@@]1(O)O[C@H](c1ccc(OC)c(OC)c1)[C@H]2C,32% (inactive)
8,O=C1C=CC(=O)C(CNc2ccc(C(=O)OCc3ccccc3)cc2)=C1,39.2% (inactive)
9,Cc1ccc(NC(=O)CSc2ncnc3ccccc23)cc1S(=O)(=O)N1CCCCCC1,20.7% (inactive)
10,CC(C)(C)c1ccc(C(=O)Nc2ccc(NC(=O)C(=O)O)cc2)o1,-15.8% (inactive)
11,CNC(=O)c1nnsc1S(=O)(=O)c1ccc(Cl)cc1,49.1% (active)
12,O=C(OC12CCCN(C1)/C(=C/c1ccncc1)C2)c1ccc(Cl)cc1 (stereo not given),25.9% (inactive)
13,C=CCc1c(C)nc(SC(C)C)[nH]c1=O,-25.4% (inactive)
14,CCc1ccc(CNC(=O)c2cc3c(C)nc4ccccc4c3o2)cc1,10.3% (inactive)
15,CCCC(CCC)C(=O)Nc1ccc2c(c1)N(C(=O)CN1CCN(C)CC1)c1ccccc1CC2,-4.28% (inactive)
16,COc1ccc(/C=C2\SC(=S)N(CCCC(=O)Nc3ccc(O)cc3)C2=O)cc1,35.3% (inactive)
17,CCc1ccc(/C=C2\SC(=S)N(CCC(=O)Nc3cc(C)on3)C2=O)cc1,16.6% (inactive)
18,COC(=O)[C@]12C[C@H](CC(=O)N3CCCC3)C(=O)N(CCC3=CCCCC3)C1=C[C@H](C(C)C)O[C@@H]2C1CC1,-19.4% (inactive)
19,O=C(CN1CCN(CC(=O)Nc2ccccc2Cc2ccccc2)CC1)Nc1ccccc1Cl,4.85% (inactive)
20,COc1ccc(-n2nc3cc(C)c(N)c(Br)c3n2)cc1,-140% (inactive)
